Results published in PubChem BioAssay.
“And” between values parts separate entries of the source, which are not always exact repeats. Identical values can stand only once. The source made the active and inactive calls.

Legend:
[1] = system: PRMT1 (protein arginine N-methyltransferase 1); experiment: small molecules binding arginine methyltransferase PRMT1 – biochemical, small-molecule microarray, 635 nm fluorescence, primary screen (AID 1088); conditions: higher = more signal;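 note: binding of Prmt1 protein to compounds spotted on small-molecule microarray slides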
[2] = growth effects on S. cerevisiae YJM789 – YJM789 clinical isolate, OD600, 24 h, basal, primary screen (AID 1089); conditions: higher = more signal, called active from +8 up or from −8 down;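 note: growth of clinical yeast isolate S. cerevisiae YJM 789 seeded 1000 cells per well; test concentration not given here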
[3] = S. pombe growth modifiers, basal conditions – strain 972, OD600, 24 h, no modulator, primary screen (AID 1090);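 note: basal condition with compound alone and no growth modifier present; test concentration not given here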; conditions: S. pombe 972 growth, higher = more signal, called active from +8 up or from −8 down
[4] = budding yeast growth modifiers under rapamycin – strain BY4716, OD600, 96 h, primary screen (AID 1091); note: test concentration not given here; conditions: S. cerevisiae BY4716 + rapamycin, higher = more signal, called active from +8 up or from −8 down
[5] = target: Torsin-1A-interacting protein 2 (Homo sapiens) (UniProt Q8NFQ8); experiment: small molecules binding lysate-expressed LULL1 – cell lysate, human LULL1 lysate, 635/667 nm fluorescence, primary screen (AID 1092); conditions: small-molecule microarray, hLULL1 lysate binding, 635 nm fluorescence; higher = more signal;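 note: probe is lysate of COS7 cells overexpressing human LULL1; score merges per-feature 667 nm fluorescence with signal-to-noise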
Torsin-1A-interacting protein 2 (Homo sapiens), sequence (Q8NFQ8 whole entry, looked up): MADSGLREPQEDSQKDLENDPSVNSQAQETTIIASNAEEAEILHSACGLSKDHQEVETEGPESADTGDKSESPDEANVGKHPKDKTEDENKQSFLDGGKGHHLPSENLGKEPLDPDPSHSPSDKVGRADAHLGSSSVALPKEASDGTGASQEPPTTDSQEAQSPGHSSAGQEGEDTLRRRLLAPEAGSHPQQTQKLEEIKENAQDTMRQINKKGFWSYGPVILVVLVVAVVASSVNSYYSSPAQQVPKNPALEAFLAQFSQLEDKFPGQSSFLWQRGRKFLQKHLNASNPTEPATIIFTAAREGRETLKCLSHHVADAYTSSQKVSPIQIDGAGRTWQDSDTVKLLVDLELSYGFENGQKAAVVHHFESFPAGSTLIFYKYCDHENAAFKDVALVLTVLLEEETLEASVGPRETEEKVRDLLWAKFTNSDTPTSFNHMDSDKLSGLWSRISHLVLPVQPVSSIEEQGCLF

[6] = optical density change of DRC41 E. coli – strain DRC41, OD650, 24 h, E. coli filamentation project, primary screen (AID 1093);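 note: MC1000 strain lacking acrAB efflux and sulA so SOS filamentation is blocked; test concentration not given here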; conditions: E. coli DRC41 growth, higher = more signal, called active from +8 up or from −8 down
[7] = probe aLefty2 binding to arrayed compounds – biochemical, biotinylated probe, 635/667 nm fluorescence, primary screen (AID 1094); conditions: small-molecule microarray, higher = more signal;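 note: score merges spot fluorescence near 667 nm with spot signal-to-noise ratio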
[8] = system: Noggin (protein binding on small-molecule microarray); experiment: small molecules binding Noggin protein – biochemical, 635/667 nm fluorescence, primary screen (AID 1095); conditions: 635 nm fluorescence, higher = more signal;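 note: score merges 667 nm feature fluorescence with signal to noise over triplicate slides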
[9] = target: Neurogenic locus notch homolog protein 3 (Homo sapiens) (UniProt Q9UM47); experiment: small molecules binding NOTCH3 protein – biochemical, 635/667 nm fluorescence, primary screen (AID 1096); conditions: small-molecule microarray, 635 nm fluorescence, higher = more signal
Neurogenic locus notch homolog protein 3 (Homo sapiens), sequence (Q9UM47 whole entry, looked up): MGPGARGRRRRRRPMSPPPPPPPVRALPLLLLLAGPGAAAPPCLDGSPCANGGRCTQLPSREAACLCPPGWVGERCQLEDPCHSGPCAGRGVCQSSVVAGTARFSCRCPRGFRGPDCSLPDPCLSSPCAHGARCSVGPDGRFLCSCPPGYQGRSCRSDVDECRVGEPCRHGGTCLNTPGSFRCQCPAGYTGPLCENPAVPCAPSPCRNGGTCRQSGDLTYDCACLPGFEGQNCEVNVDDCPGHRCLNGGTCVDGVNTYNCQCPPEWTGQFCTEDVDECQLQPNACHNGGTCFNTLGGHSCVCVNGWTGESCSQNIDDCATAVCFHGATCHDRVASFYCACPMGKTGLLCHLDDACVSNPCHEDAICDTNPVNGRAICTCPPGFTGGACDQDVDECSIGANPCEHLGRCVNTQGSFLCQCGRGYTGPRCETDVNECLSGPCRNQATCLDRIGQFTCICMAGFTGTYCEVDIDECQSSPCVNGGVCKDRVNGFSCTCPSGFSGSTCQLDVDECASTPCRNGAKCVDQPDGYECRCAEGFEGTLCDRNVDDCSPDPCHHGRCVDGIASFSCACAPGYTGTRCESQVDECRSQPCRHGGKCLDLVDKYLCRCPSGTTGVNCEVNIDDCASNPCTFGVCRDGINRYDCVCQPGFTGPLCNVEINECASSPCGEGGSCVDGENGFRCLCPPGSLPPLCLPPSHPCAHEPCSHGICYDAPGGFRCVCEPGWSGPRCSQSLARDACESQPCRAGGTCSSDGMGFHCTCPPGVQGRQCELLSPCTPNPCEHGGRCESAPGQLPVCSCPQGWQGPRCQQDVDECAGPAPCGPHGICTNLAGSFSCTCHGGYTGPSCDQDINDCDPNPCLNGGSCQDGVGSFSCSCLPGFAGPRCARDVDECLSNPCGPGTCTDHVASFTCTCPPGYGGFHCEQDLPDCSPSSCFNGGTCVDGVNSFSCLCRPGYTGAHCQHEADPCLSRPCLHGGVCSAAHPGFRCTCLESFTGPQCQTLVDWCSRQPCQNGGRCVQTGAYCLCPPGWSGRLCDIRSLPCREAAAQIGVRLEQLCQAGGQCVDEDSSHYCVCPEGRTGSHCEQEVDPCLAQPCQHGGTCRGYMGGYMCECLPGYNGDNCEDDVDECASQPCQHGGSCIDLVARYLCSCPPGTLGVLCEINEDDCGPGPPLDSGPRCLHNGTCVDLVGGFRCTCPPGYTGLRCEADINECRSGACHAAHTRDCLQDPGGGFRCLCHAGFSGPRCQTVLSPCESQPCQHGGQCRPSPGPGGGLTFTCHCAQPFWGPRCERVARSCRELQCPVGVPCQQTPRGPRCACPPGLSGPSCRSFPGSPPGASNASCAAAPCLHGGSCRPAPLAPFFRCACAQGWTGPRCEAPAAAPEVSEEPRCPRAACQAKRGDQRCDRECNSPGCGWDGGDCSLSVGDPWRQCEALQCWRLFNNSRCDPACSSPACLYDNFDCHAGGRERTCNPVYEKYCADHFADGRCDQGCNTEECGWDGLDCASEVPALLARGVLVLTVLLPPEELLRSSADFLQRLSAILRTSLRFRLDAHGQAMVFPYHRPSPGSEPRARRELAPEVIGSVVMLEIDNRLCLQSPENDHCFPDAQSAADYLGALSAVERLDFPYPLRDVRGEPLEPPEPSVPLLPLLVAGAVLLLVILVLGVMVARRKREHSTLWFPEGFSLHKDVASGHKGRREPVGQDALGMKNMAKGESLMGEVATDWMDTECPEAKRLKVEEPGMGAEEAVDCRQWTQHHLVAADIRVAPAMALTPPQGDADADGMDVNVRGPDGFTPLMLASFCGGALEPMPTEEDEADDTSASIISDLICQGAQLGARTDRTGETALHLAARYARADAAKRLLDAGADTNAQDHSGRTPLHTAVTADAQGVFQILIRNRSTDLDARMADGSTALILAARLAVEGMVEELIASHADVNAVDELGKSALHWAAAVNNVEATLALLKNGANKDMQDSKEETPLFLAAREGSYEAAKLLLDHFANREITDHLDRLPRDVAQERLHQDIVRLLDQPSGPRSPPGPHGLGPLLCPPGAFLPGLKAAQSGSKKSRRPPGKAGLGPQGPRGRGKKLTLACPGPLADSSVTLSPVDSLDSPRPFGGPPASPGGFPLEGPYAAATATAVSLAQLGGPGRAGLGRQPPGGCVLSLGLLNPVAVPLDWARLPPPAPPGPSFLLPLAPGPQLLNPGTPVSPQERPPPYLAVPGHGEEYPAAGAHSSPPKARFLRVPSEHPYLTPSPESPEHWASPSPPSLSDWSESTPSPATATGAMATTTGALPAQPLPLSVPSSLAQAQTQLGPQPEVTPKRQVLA

[10] = probe aEGFR binding to arrayed compounds – biochemical, biotinylated probe, 635/667 nm fluorescence, primary screen (AID 1097); conditions: small-molecule microarray, higher = more signal;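 note: probe is a biotinylated anti-EGFR antibody binding compounds printed on slides; score combines fluorescence near 667 nm and signal to noise of each spot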
[11] = system: Plasmodium falciparum Sir2 (PF13_0152, Sir2A); experiment: Plasmodium falciparum Sir2A binding compounds – biochemical, small-molecule microarray, 635 nm fluorescence, primary screen (AID 1098); conditions: fluorescence 635 nm, higher = more signal;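 note: score merges spot fluorescence intensity with its signal-to-noise ratio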
[12] = probe aDKK1 binding to arrayed compounds – biochemical, biotinylated probe, 635/667 nm fluorescence, primary screen (AID 1099); conditions: small-molecule microarray, higher = more signal;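 note: score merges 667nm spot fluorescence with signal to noise across triplicate slides; reference of the scale not given here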
[13] = probe aCHRDL2 binding to arrayed compounds – biochemical, biotinylated probe, 635/667 nm fluorescence, primary screen (AID 1100); conditions: small-molecule microarray, higher = more signal
[14] = change in splice reporter luminescence, either direction, cell-based, HEK293, spliceosome inhibition project, primary screen (AID 1101); conditions: HEK293 splicing luciferase reporter, 24 h, higher = more signal, called active from +8 up or from −8 down;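 note: HEK293 cells carrying a splicing-competent luciferase reporter gene; test concentration not given here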
[15] = target: Fibroblast growth factor 10 (Homo sapiens) (UniProt O15520); experiment: compounds binding fibroblast growth factor 10 – biochemical, small-molecule microarray, 635 nm fluorescence, primary screen (AID 1102); conditions: FGF10 binding, fluorescence 635 nm, higher = more signal
Fibroblast growth factor 10 (Homo sapiens), sequence (O15520 whole entry, looked up): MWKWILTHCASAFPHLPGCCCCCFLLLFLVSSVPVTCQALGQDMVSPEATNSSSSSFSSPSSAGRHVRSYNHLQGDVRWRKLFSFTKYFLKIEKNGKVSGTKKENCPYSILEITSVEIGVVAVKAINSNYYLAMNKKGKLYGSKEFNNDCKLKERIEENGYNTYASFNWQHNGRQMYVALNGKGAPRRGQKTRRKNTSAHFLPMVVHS

[16] = system: glycogen synthase kinase-3 (GSK3A per assay name; protocol says GSK3B); experiment: compounds binding glycogen synthase kinase-3 – biochemical, small-molecule microarray, 635 nm fluorescence, GSK3A, primary screen (AID 1103); conditions: fluorescence 635 nm, higher = more signal; note: the record names both GSK3A and GSK3B
[17] = target: Epidermal growth factor receptor (Homo sapiens) (UniProt P00533); experiment: compounds binding epidermal growth factor receptor – biochemical, small-molecule microarray, 635 nm fluorescence, primary screen (AID 1104); conditions: EGFR binding, higher = more signal;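 note: score merges 667 nm emission intensity with spot signal to noise over triplicate slides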
Epidermal growth factor receptor (Homo sapiens), sequence (P00533 whole entry, looked up): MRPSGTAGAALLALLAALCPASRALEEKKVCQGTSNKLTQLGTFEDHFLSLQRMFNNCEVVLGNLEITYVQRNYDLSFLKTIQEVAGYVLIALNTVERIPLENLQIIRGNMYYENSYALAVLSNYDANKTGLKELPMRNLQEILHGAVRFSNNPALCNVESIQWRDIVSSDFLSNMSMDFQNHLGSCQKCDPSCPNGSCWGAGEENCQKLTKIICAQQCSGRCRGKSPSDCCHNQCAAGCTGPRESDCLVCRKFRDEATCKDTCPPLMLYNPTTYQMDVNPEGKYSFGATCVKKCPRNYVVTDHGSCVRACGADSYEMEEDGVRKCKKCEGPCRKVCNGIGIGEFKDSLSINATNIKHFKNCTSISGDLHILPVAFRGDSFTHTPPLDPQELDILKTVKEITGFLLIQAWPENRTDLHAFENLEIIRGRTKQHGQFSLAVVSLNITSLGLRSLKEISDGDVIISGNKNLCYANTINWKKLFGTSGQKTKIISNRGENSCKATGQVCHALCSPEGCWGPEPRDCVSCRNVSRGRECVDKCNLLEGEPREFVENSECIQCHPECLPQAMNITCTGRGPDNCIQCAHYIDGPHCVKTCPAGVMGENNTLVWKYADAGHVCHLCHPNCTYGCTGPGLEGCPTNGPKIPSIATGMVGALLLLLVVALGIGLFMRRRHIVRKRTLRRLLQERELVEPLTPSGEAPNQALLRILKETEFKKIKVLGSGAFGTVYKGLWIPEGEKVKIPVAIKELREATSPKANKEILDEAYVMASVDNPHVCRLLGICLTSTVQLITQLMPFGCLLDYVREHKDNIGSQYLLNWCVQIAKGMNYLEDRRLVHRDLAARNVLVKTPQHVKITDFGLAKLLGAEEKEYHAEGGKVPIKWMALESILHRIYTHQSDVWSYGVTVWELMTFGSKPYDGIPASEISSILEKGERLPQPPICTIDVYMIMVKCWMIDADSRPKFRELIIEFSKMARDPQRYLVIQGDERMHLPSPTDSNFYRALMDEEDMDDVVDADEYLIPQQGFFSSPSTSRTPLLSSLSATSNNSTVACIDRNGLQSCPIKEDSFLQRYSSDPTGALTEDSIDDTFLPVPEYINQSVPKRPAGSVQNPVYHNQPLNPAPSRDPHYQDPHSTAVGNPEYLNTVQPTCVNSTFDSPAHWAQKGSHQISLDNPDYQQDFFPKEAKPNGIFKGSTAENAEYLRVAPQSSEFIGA

[18] = target: Follistatin-related protein 3 (Homo sapiens) (UniProt O95633); experiment: compounds binding follistatin-related protein 3 – biochemical, small-molecule microarray, 635 nm fluorescence, primary screen (AID 1105); conditions: FSTL3 binding, higher = more signal;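 note: score merges emission near 667 nm and signal to noise per printed spot across three slides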
Follistatin-related protein 3 (Homo sapiens), sequence (O95633 whole entry, looked up): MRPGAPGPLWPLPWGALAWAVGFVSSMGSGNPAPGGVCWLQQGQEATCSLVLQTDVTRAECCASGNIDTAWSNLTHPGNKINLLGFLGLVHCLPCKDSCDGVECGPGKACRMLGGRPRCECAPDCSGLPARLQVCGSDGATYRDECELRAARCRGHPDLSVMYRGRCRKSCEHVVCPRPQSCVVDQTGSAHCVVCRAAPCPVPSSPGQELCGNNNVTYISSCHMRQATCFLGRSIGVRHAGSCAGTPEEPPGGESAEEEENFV

[19] = target: Dickkopf-related protein 1 (Homo sapiens) (UniProt O94907); experiment: small molecules binding DKK1 protein – biochemical, small-molecule microarray, 635 nm fluorescence scan, primary screen (AID 1106); conditions: higher = more signal;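 note: score merges emission near 667 nm with signal to noise over three replicate slides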
Dickkopf-related protein 1 (Homo sapiens), sequence (O94907 whole entry, looked up): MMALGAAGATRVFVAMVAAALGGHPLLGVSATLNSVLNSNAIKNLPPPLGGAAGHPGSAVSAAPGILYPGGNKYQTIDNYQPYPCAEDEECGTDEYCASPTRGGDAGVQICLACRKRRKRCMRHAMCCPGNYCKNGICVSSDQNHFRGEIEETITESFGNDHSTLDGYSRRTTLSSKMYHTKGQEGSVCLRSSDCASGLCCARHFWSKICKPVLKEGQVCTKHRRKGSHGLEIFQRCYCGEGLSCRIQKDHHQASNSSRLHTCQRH

[20] = system: Inhibin beta A chain (activin A); experiment: small molecules binding activin A – biochemical, small-molecule microarray, 635 nm fluorescence scan, primary screen (AID 1107); conditions: INHBA, higher = more signal;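 note: mouse activin A protein probed at 4.33 µg/mL on printed slides; score merges bound-protein fluorescence near 667 nm with spot signal-to-noise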

| Structure (SMILES) | composite z-score [1] | z-score [2] | z-score [3] | z-score [4] | composite z-score [5] | z-score [6] | composite z-score [7] | composite z-score [8] | composite z-score [9] | composite z-score [10] | composite z-score [11] | composite z-score [12] | composite z-score [13] | z-score [14] | composite z-score [15] | composite z-score [16] | composite z-score [17] | composite z-score [18] | composite z-score [19] | composite z-score [20] |
| --- | --- | --- | --- | --- | --- | --- | --- | --- | --- | --- | --- | --- | --- | --- | --- | --- | --- | --- | --- | --- |
| C[N+](C)(C)CCCCCCNC(=O)[C@@H]1C[C@@H]2C(=O)N[C@@H](CCCC[N+](C)(C)C)C(=O)N2[C@@H]1c1ccc(O)cc1 | 1 and 1.3 | 0.272 (inactive) and 0.534 (inactive) | 0.352 (inactive) and 0.356 (inactive) | 0.02 (inactive) and 0.327 (inactive) | 0.611 and 2.02 | 0.392 (inactive) and -0.176 (inactive) | -0.0356 and -0.117 | 1.21 and 1.28 | 0.643 and 0.994 | -0.122 and -0.128 | 0.892 and 0.579 | -0.126 and -0.175 | 0.229 and 0.305 | -0.0316 (inactive) and 0.431 (inactive) | 0.606 and 0.803 | -0.115 and 0.255 | 0.0444 and -0.539 | 0.8 and 0.827 | 1.11 and 0.869 | 0.908 and 0.391 |
| CO[C@H]1COC(=O)CC=C[C@@H](C)COC(=O)[C@H](CCSC)NC(=O)CC=C[C@@H]1C | 1.55 and 1.54 | 0.833 (inactive) and -0.697 (inactive) | -0.201 (inactive) and -0.712 (inactive) | 0.35 (inactive) and -0.862 (inactive) | -0.649 and -1.15 | 0.32 (inactive) and -0.145 (inactive) | -0.114 and -0.0629 | 1.64 and 2.04 | 0.593 and 0.59 | 0.49 and 0.59 | 0.536 and 0.111 | -0.51 and -0.591 | -1.59 and -2.05 | 0.191 (inactive) and -0.244 (inactive) | 1.12 and 1.16 | 1.29 and 1.3 | 1.28 and 1.69 | 1.57 and 1.49 | 2.29 and 2.22 | 0.626 and -0.119 |
| C=CCN(Cc1ccccc1)C(=O)C1N(c2c(Cl)cccc2CO)C(=O)C2C(C(=O)O)C3C=CC21O3 (stereo not given) | -1.44 and -1.17 | -3.28 (inactive) and 1.06 (inactive) | -0.875 (inactive) and -0.0197 (inactive) | -1.39 (inactive) and 0.236 (inactive) | -1.2 and -1.34 | 3.06 (inactive) and 1.29 (inactive) | -0.114 and 0.0686 | -2.68 and -3.18 | -2.25 and -1.57 | -0.21 and -0.395 | -1.57 and -0.0019 | 0.059 and 0.175 | 0.845 and 1.19 | -2.02 (inactive) and -0.804 (inactive) | -0.944 and -1.32 | -1.84 and -1.45 | -1.91 and -1.77 | -1.61 and -2.46 | -2.28 and -1.9 | -0.934 and -2.5 |
| C[N+](C)(C)CCCCNC(=O)[C@H]1C[C@H]2C(=O)N[C@@H](CCCC[N+](C)(C)C)C(=O)N2[C@H]1c1ccc(O)cc1 | 1.54 and 1.55 | 0.877 (inactive) and -0.0113 (inactive) | 0.565 (inactive) and 0.352 (inactive) | -1.16 (inactive) and -1.35 (inactive) | -0.296 and -0.656 | -0.118 (inactive) and 0.0161 (inactive) | -0.171 and -0.214 | 1.73 and 1.84 | 0.97 and 0.969 | 0.0338 and -0.127 | 1.3 and 1.94 | -0.237 and -0.18 | -0.904 and -0.983 | 0.411 (inactive) and -1.57 (inactive) | 1.56 and 1.47 | 1.31 and 0.668 | 1.16 and 0.868 | 1.44 and 1.34 | 2.03 and 1.92 | 1.02 and 0.383 |
